Data as given in PubChem BioAssay (Tox21).
Results filed as inconclusive are left out. Active and inactive are the calls of the source. Calls come from the whole dose curve; as a rule, active = well fitted activation curve with a large enough effect in the signal ratio in the repeat runs (not every such curve was filed as active); inconclusive = weak or mixed curves; inactive = flat fitted curve, though single readings scatter; the % refers to the signal ratio.

Assay: qHTS assay to identify small molecule agonists of H2AX (AID 1224845)
Conditions: CHO-K1 phospho-H2AX Ser139 HTRF, 3 h; series mostly up to 154 µM
From the text: National Center for Advancing Translational Sciences [NCATS]
NIH Chemical Genomics Center [NCGC]
U.S. Environmental Protection Agency [EPA]
National Institutes of Environmental Health Sciences [NIEHS]
National Toxicology Program [NTP]
U.S. Food and Drug Administration [FDA]
HTRF phospho-H2AX (Ser139) assay (Cisbio Bioassays, US) enables the quantitative detection of the histone variant H2AX when phosphorylated on serine 139. When double-stranded DNA breaks, either by ionizing radiation or endogenous physiological processes, H2AX becomes phosphorylated at Ser139. This phospho-Ser139 serves as a sensitive biomarker for the detection of such breaks, localizing the site of DNA repair. So, HTRF phospho-H2AX Ser139 is a pertinent assay to study genome stability, the cell cycle, DNA repair, and it serves as a biomarker for cancer, and to understand aging. Wild type CHO-K1 cells were used to identify the inducers of Phospho-H2AX Ser 139 from the Tox21 10K compound collections.
Tox21 Assay Protocol Summary:
The CHO-K1 cells suspended in culture medium containing 10% FBS were dispensed at 1000 cells/ 3 ul/well in 1536-well white wall/solid bottom plates (Greiner Bio-One North America, NC) using a Multidrop Combi (Thermo Fisher Scientific Inc., Waltham, MA). After the assay plates were incubated at 37C overnight, 23 nl of compounds at 15 concentrations (from 5-48 columns) or positive control (from 1 to 4 columns) were transferred to the assay plates using a Pintool station (Wako, San Diego, CA) into each well resulting in a final DMSO concentration of 0.76%. After 3hr incubation at 37C, 1 uL/well Supplemented Lysis buffer (diluted 100 fold blocking reagent in lysis buffer) (HTRF Phospho-H2A.X (S139) Assay kit from Cisbio US Inc., Bedford, MA) was added using a Flying Reagent Dispenser (FRD) (Aurora Discovery, CA). After 10sec spin at 1000 rpm in a plate centrifuge, the assay plates were incubated at room temperature for 30 min. Then followed by the addition of 1 uL/well detection buffer (containing a mixture of two antibodies, one labeled with cryptate, Anti pH2AX (S139)-K and another labeled with d2, Anti H2AX-d2) using FRD. After incubation at room temperature for 24 hr, the time resolved fluorescence at excitation 320 nm and emissions at 665 nm and 620 nm was measured using an Envision plate reader (PerkinElmer, Waltham, MA).
For `NNc1ccc(C(=O)O)cc1`, the outcome was “inactive”.
For `CC1=CC2C3CC(C=C3C)C2C1` (stereo not given), the outcome was “inactive”.
For `CC(=O)C1(C)CC2=C(CCCC2(C)C)CC1C` (stereo not given), the outcome was “inactive”.
For `C#C[C@]1(O)CC[C@H]2[C@@H]3CCc4cc(OC)ccc4[C@H]3CC[C@@]21C`, the outcome was “inactive”.
For `CCCCOCCOCCO`, the outcome was “inactive”.
With `O=C(/C=C/c1ccccc1)OCc1ccccc1` the outcome was “inactive”.
For `O=C(c1ccccc1)c1ccc(O)cc1O`, the outcome was “inactive”.
In the case of `CN1C(C(=O)Nc2ccccn2)=C(O)c2ccccc2S1(=O)=O`, the outcome is reported as “inactive”.
In the case of `O=CCCCC=O`, the outcome is reported as “inactive”.
In the case of `O=C1c2cccc(O)c2C(=O)c2c(O)cccc21`, the outcome is reported as “inactive”.
With `COC(=O)c1ccccc1` the outcome was “inactive”.
With `COc1c(Cl)c(Cl)c(Cl)c(Cl)c1Cl` the outcome was “inactive”.
For `CCCCC(CC)COP(=O)(OCC(CC)CCCC)OCC(CC)CCCC` (stereo not given), the outcome was “inactive”.
In the case of `Cc1ccc2c(n1)Oc1ccc(C(C)C(=O)OCC(=O)N(C)C)cc1C2` (stereo not given), the outcome is reported as “inactive”.
With `C=C(C)C1CC=C(C)CC1` (stereo not given) the outcome was “inactive”.
With `OCCO` the outcome was “inactive”.
In the case of `CCCCCCCCCCCO`, the outcome is reported as “inactive”.
In the case of `COC(=O)CCC(=O)OC`, the outcome is reported as “inactive”.
With `c1ccc2c(c1)Oc1ccccc1S2` the outcome was “inactive”.
For `CC(=O)Oc1ccccc1C(=O)Nc1ncc([N+](=O)[O-])s1`, the outcome was “inactive”.
With `C=CC(C)(CCC=C(C)C)OC(C)=O` (stereo not given) the outcome was “inactive”.
In the case of `OC1CCCCCCCCCCC1`, the outcome is reported as “inactive”.
For `OC(CCl)CCl`, the outcome was “inactive”.
With `COc1ccc(OC)c(C(O)CNC(=O)CN)c1` (stereo not given) the outcome was “inactive”.
In the case of `COC(C)COC(C)COC(C)CO` (stereo not given), the outcome is reported as “inactive”.
In the case of `O=CCc1ccccc1`, the outcome is reported as “inactive”.
In the case of `Cc1cccc([N+](=O)[O-])c1C`, the outcome is reported as “inactive”.
For `CCCCC(CC)COCC1CO1` (stereo not given), the outcome was “inactive”.
With `COC(=O)Nc1nc2ccc(S(=O)c3ccccc3)cc2[nH]1` (stereo not given) the outcome was “inactive”.
For `CCCCCCCCCC(=O)OC`, the outcome was “inactive”.
With `Cc1ccc(C)c(O)c1C` the outcome was “inactive”.
In the case of `C=C(C)C(=O)OCCOC(=O)C(=C)C`, the outcome is reported as “inactive”.
With `CC(C)(C)NC(=O)[C@H]1CC[C@H]2[C@@H]3CC[C@H]4NC(=O)C=C[C@]4(C)[C@H]3CC[C@]12C` the outcome was “inactive”.
With `CC(C(=O)O)c1cccc(C(=O)c2ccccc2)c1` (stereo not given) the outcome was “inactive”.
With `Nc1ccc(Cl)cc1Cl` the outcome was “inactive”.
With `CC(C)CC(C)(O)C#CC(C)(O)CC(C)C` (stereo not given) the outcome was “inactive”.
In the case of `CCCCNS(=O)(=O)c1ccccc1`, the outcome is reported as “inactive”.
With `O=C(COc1ccc(Cl)cc1)N1CCN(Cc2ccc3c(c2)OCO3)CC1` the outcome was “inactive”.
In the case of `NC=O`, the outcome is reported as “inactive”.
In the case of `O=P(O)(O)O`, the outcome is reported as “inactive”.
